HIF-2a inh = HIF-2a reporter inhibitors, primary screen, luminescence, 786-0 RCC cells; 786-0 RCC cells HIF-2a reporter, luciferase luminescence, overnight; inhibition, % at 18.8 µM; actives 0.72% (n = 360,000);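 active = inhibition of the luminescence signal of 40% or more relative to plate controls, in a single-dose primary screen at 18.75 µM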
CF NFkB block = inhibitors of PAF-induced NF-kB signaling, primary screen, cell-based, GFP fluorescence, uHTS | KKLEB NF-kB-GFP reporter, GFP fluorescence overnight | inhibition, % at 5 µM | actives 0.86% (n = 360,000);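 active = at least 50% inhibition at 5 µM, scaled per plate between neutral and stimulator controls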;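 also: PAF is a Pseudomonas aeruginosa culture filtrate used as stimulus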
Mdm2-MdmX inh = inhibitors of human Mdm2-MdmX association, primary screen, cell-based, luminescence, split luciferase, SaOS-2, uHTS; SaOS-2 split-luciferase Mdm2/MdmX complementation; inhibition, % at 8 µM; actives 3% (n = 330,000); AID 485346, 2010;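 active = inhibition of at least 50% at 8 µM in the primary screen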
Peg3 prom inh = Peg3 promoter-driven luciferase inhibitors, primary screen, cell-based, HeLa, luciferase luminescence. HeLa PEG-Prom luciferase reporter, overnight. inhibition, % at 20 µM. actives 1.7% (n = 360,000);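 active = inhibition of at least 50% at 20 µM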
ABHD5 PLIN5 PPI = ABHD5-PLIN5 interaction inhibitors, primary screen, cell lysate, split luciferase complementation, luminescence; inhibition, % at 4 µM; Split G. princeps luciferase complementation, 4 h; actives 0.78% (n = 360,000);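 active = inhibition above the mean inhibition across every tested compound plus 3 SD, cut at about 22% in these data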
KKLEB tox = cytotoxicity in KKLEB CF airway cells, primary screen, cytotoxicity control for CF NF-kB inhibitor project, cell-based, uHTS, fluorescence assay plates; KKLEB CF airway cells viability, ATPlite luminescence, overnight; stronger effect = lower value; cells stimulated with P. aeruginosa culture filtrate; activity change (cytotoxicity), % at 5 µM; actives 0.36% (n = 360,000); AID 602141, 2011;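 active = corrected activity change at or below -50% at 5 µM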
Mdm2-MdmX conf = Mdm2-MdmX complex disruptors, retested hits, confirmation, luminescence, single concentration; shares compounds with Mdm2-MdmX inh; Mdm2-MdmX binding, luminescent assay; AID 489028, 2010; inhibition, % at 8 µM; actives 55% (n = 10,000); in the data active = inhibition above about 40%
Full FLuc ctr = full-length luciferase signal inhibition, confirmation, counter-screen for Mdm2/MdmX interaction inhibitor project, cell-based, single concentration, SaOS-2. shares compounds with Mdm2-MdmX inh. SaOS-2 full-length luciferase counterscreen, luminescence. inhibition, % at 8 µM. actives 77% (n = 6,200);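 active = mean inhibition at 8 µM reaching about 37%, which flags the compound as non-specific, limit read from the data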;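 also: p53-null SaOS-2 cells with luciferase driven by a doxycycline-inducible promoter; compound on cells about two nights before reading with doxycycline added after day one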
Each line names hits and unclear results; the compound was inactive in the other large screens (follow-up assays come after a bar, where shown). Shown are actives, neighbours in structure and some others; about 4.6% of the full set was active somewhere.

CCN1CCc2c(sc(NC(=O)c3ccc(S(=O)(=O)N(C)c4ccccc4)cc3)c2C(=O)NC)C1	Mdm2-MdmX inh 59 | Mdm2-MdmX conf inactive
Cc1oc(-c2ccc(Cl)cc2)cc1C(=O)NC1CCN(Cc2ccccc2)CC1	Mdm2-MdmX inh 60 | Mdm2-MdmX conf inactive
Cc1ccc(NS(=O)(=O)c2ccccc2[N+](=O)[O-])cc1S(=O)(=O)N1CCCCC1	none
Clc1ccccc1-c1nnc2sc(-c3ccc4c(c3)OCO4)nn12	Mdm2-MdmX inh 65 | Mdm2-MdmX conf inactive | Full FLuc ctr 83
O=C(Nc1ccc(Cl)c(Cl)c1)Nc1ccc(Br)cc1F	CF NFkB block 71.2, Mdm2-MdmX inh 95.0, KKLEB tox -63.8 | Mdm2-MdmX conf 92.8 | Full FLuc ctr inactive
COc1ccc(C(=O)Nn2c(SCC(=O)NC3CCCCC3)nc3ccccc3c2=O)cc1	none
CC/C(=C\C1CCCCC1)C(NP(=O)(c1ccccc1)c1ccccc1)c1ccccc1 (stereo not drawn)	Mdm2-MdmX inh 55, Peg3 prom inh 59 | Mdm2-MdmX conf inactive
COCCCNC(=O)CCc1nnc(Cc2ccc(-c3ccccc3)cc2)o1	none
Cc1ccc(Nc2c(-c3ccccc3)nc3cnccn23)cc1	none
Cc1cc(/C=N/n2c(COc3ccccc3)nc3ccccc3c2=O)c(O)c([N+](=O)[O-])c1	Mdm2-MdmX inh 59 | Mdm2-MdmX conf 47 | Full FLuc ctr 40
CCCCCC(=O)N1C[C@H](O)[C@@H](n2cc(-c3ccc(F)cc3)nn2)C[C@@H]1c1ccc(OC)cc1	none (no result: Mdm2-MdmX inh)
O=C(CC(Cc1ccccc1)C(=O)O)Nc1cccc(C(F)(F)F)c1 (stereo not drawn)	none
COc1ccc(-c2cn(-c3ccccc3)c(=S)[nH]2)cc1OC	Mdm2-MdmX inh 94 | Mdm2-MdmX conf inactive
O=C1CCCC/C=C\C[C@H](CC(=O)N(CCO)Cc2ccccc2)C(=O)N2CCC[C@@H]2CO1	none
Cn1c2ccccc2c2cc([N+](=O)[O-])ccc21	none
COc1ccc(C(=O)c2sc(Nc3ccccc3)nc2C)cc1	none
Cn1c(=O)[nH]c(=O)c2c1nc(Br)n2Cc1ccccc1Cl	none
C[N+]1=C(/C=C/Nc2ccccc2Cl)C(C)(C)c2ccccc21	none
COc1ccc(-c2c3c(nc4sc5c(=O)[nH]c(C)nc5c24)CCC3)cc1	Mdm2-MdmX inh 67 | Mdm2-MdmX conf inactive
CC(=NNC(=S)Nc1ccccc1Cl)c1ccccn1	none (no result: Mdm2-MdmX inh)
COc1ccccc1C(=O)NNC(=S)NC(=O)c1cccs1	Mdm2-MdmX inh 63 | Mdm2-MdmX conf inactive
CCOc1cc(/C=N/NC(=O)C(=O)N/N=C/c2ccc(O)c(OCC)c2)ccc1O	none
O=C(O)c1cc(N=Nc2c(O)ccc3ccccc23)cc(C(=O)O)c1	none (no result: Mdm2-MdmX inh)
OCCCn1c(C2CCCN2c2nc(-c3ccc(Cl)cc3)cs2)nc2cc(Cl)c(N3CCCCC3)cc21 (stereo not drawn)	Mdm2-MdmX inh 73, Peg3 prom inh 72 | Mdm2-MdmX conf inactive
C=CCN1C(=O)[C@@H]2Cc3c([nH]c4ccccc34)C(c3cc(OC)c(OC)c(OC)c3)N2C1=S (stereo partly drawn)	Mdm2-MdmX inh 51 | Mdm2-MdmX conf inactive
CCOc1cccc(C(=O)Nc2cccc(-c3nnc(-c4ccc(C)cc4)o3)c2)c1	CF NFkB block 57, Mdm2-MdmX inh 84, KKLEB tox -68 | Mdm2-MdmX conf inactive
COc1ccc(CC2=C(O)c3ccccc3C(=O)C2=O)cc1	none
N/C(=N\OC(=O)c1ccc2ccccc2c1)c1ccccn1	Mdm2-MdmX inh 70, Peg3 prom inh 111, KKLEB tox -68 | Mdm2-MdmX conf 49 | Full FLuc ctr 111
Cc1cccc2c1Sc1ccc(Cl)cc1CC2N1CCNCC1 (stereo not drawn)	Mdm2-MdmX inh 100.2 (no result: HIF-2a inh, CF NFkB block, Peg3 prom inh, ABHD5 PLIN5 PPI, KKLEB tox) | Mdm2-MdmX conf inactive | Full FLuc ctr 46.4
Cc1ccc2nc(C)cc(N/N=C/c3cccc(O)c3)c2c1	none
COc1ccc(-c2cc3nc(CCl)[nH]c(=O)c3s2)cc1	Mdm2-MdmX inh 95 | Mdm2-MdmX conf inactive
Cc1nn2c(-c3ccc(S(=O)(=O)N4CCN(C)CC4)o3)nnc2c2ccccc12	none
Cc1ccc(-n2c(=O)cc(N3CC(C)OC(C)C3)[nH]c2=O)cc1 (stereo not drawn)	none
CCc1nnc(NC(=O)CSc2nnc(-c3ccccc3O)n2-c2ccc(C)cc2C)s1	Mdm2-MdmX inh 63 | Mdm2-MdmX conf 53 | Full FLuc ctr 61
Cc1ccc(-n2c(SCC(=O)NC3CCS(=O)(=O)C3)nc3ccccc3c2=O)c(C)c1 (stereo not drawn)	none (no result: Mdm2-MdmX inh)
COc1ccc(-c2csc(NC(C)c3nc4cc(Cl)c(Cl)cc4n3CCCO)n2)cc1 (stereo not drawn)	Mdm2-MdmX inh 59 | Mdm2-MdmX conf inactive
Cc1ccc(S(=O)(=O)N2C[C@@H]3CCCC[C@@H]3[C@@H](C)[C@H]2c2cn(Cc3ccccc3)c3ncccc23)cc1	none
CC(C)C(CCNC1CCN(C)CC1)c1ccc(Cl)cc1 (stereo not drawn)	Mdm2-MdmX inh 77, Peg3 prom inh 100 | Mdm2-MdmX conf 56 | Full FLuc ctr 54
CC(C)Cc1nnc(NC(=O)CC(=O)Nc2ccccc2C(=O)O)s1	none
COc1cc(CC(=O)OCC(=O)c2ccc[nH]2)cc(OC)c1OC	none
N#Cc1c(-c2ccccc2)c(-c2ccccc2)nn(CC(=O)NNC(=O)Nc2ccc(Cl)c(Cl)c2)c1=O	Mdm2-MdmX inh 63 | Mdm2-MdmX conf 47 | Full FLuc ctr inactive
CN1CCN(C2Cc3ccccc3Sc3ccc(Cl)cc32)CC1 (stereo not drawn)	none
CN=c1scc(-c2ccccc2F)n1/N=C/c1ccc(O)c(O)c1O	none (no result: Mdm2-MdmX inh)
Cc1ccc(NS(=O)(=O)c2cc([N+](=O)[O-])ccc2NNC(=S)Nc2cc(C)ccc2C)c(C)c1	Mdm2-MdmX inh 94 | Mdm2-MdmX conf 88 | Full FLuc ctr 39
N#Cc1cc(-c2ccccc2)oc1/N=C/c1ccccc1O	Mdm2-MdmX inh 53 | Mdm2-MdmX conf 57 | Full FLuc ctr 105
